# Screening results as filed in PubChem BioAssay.
# Sfp inh = Sfp phosphopantetheinyl transferase inhibition. AID 1490. Biochemical Sfp PPTase activity, qHTS. Q9F4F7. 3.5% of 310,000 active. Potency, µM, without a hit: largest response in the series, negative = inhibition, most hits filed as inhibitors;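 also: the enzyme is Sfp with the accession as filed and its product quenches rhodamine fluorescence; potency is read from the fitted curve at half-maximal effect; 0% = enzyme reaction without inhibitor and -100% = no enzyme wells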
#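 Fluorescence-quenching assay: 15 nM Sfp-PPTase preincubated 15 min at room temperature with compound, then 5 uM rhodamine-CoA and 12.5 uM BHQ-2-labelled YbbR peptide added. Fluorescence (ex 525/em 598 nm) read at start and after 30 min; difference gives rate.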
# FBPA coupling cs = counter-screen for Giardia aldolase inhibitors: coupling enzyme system. 0.67% of 290,000 active. coupling enzyme system counterscreen, AmpLite Red fluorescence. activity change, negative = inhibition, % at 58.2 µM, hits read low; in the data active = activity change below about -30%
#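 Activity here indicates interference with the coupling reaction, not aldolase inhibition. Compounds at 57.5 uM final met coupling enzymes for 10 min at RT; substrate and AmpLite Red detection followed, with a 525/598 nm fluorescence read after 20 min.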
# Giardia kill = Giardia lamblia killing; Giardia lamblia trophozoite viability; activity change, % at 7.66 µM, hits read low; 0.15% of 340,000 active; AID 540267; in the data active = activity change below about -80%; inconclusive = between about -30% and that limit;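 also: parasites exposed to compound for two days anaerobically before the ATP read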
#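 Compounds were tested on trophozoites seeded at 100 cells/well and held 48 hrs at 37 deg C anaerobically. An ATP-based luminescent kit measured the remaining live cells.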
# ELG1 DNA repair = inhibitors of ELG1-dependent DNA repair in HEK293T cells | HEK293T ELG1-luciferase reporter, luminescence, 16 h; DNA damage induced by 5-fluorouridine | Potency, µM (highest dose often 46.1 µM), for the others: top-dose activity change, negative = inhibition, most hits filed as inhibitors | 2.3% of 330,000 active; also: potency is read from the fitted curve at half-maximal effect; nearly all actives have a fitted effect of over 55% in size
#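 DMSO vehicle served as the neutral condition. Each well held 2,000 cells given 5-fluorouridine plus compound; after 16 hr at 37 °C/5% CO2, ONE-Glo was added and luciferase measured 30 min later.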
# ELG1 FLuc counter = luciferase inhibition in cell-free luciferin readout for ELG1 hits; cell-free firefly luciferase luminescence counter-screen, ViewLux; shares compounds with ELG1 DNA repair; AID 624247; Potency, µM (series often up to 46.1 µM), for the others: at the top dose activity change, negative = inhibition, most hits filed as inhibitors; 3% of 350 active; also: potency is read from the fitted curve at half-maximal effect
# ELG1 Luc conf = confirmation of human ELG1-dependent DNA repair inhibitors; shares compounds with ELG1 DNA repair; HEK293T ELG1-luciferase levels, luminescence; cells co-treated with 5-fluorouridine; Potency, µM (series often up to 46.1 µM), for the others: at the highest dose activity change, negative = inhibition, most hits filed as inhibitors; 68% of 670 active; AID 624248; also: potency is read from the fitted curve at half-maximal effect; nearly all actives have a fitted effect of over 55% in size
# Target sequence (Q96QE3 whole entry, looked up): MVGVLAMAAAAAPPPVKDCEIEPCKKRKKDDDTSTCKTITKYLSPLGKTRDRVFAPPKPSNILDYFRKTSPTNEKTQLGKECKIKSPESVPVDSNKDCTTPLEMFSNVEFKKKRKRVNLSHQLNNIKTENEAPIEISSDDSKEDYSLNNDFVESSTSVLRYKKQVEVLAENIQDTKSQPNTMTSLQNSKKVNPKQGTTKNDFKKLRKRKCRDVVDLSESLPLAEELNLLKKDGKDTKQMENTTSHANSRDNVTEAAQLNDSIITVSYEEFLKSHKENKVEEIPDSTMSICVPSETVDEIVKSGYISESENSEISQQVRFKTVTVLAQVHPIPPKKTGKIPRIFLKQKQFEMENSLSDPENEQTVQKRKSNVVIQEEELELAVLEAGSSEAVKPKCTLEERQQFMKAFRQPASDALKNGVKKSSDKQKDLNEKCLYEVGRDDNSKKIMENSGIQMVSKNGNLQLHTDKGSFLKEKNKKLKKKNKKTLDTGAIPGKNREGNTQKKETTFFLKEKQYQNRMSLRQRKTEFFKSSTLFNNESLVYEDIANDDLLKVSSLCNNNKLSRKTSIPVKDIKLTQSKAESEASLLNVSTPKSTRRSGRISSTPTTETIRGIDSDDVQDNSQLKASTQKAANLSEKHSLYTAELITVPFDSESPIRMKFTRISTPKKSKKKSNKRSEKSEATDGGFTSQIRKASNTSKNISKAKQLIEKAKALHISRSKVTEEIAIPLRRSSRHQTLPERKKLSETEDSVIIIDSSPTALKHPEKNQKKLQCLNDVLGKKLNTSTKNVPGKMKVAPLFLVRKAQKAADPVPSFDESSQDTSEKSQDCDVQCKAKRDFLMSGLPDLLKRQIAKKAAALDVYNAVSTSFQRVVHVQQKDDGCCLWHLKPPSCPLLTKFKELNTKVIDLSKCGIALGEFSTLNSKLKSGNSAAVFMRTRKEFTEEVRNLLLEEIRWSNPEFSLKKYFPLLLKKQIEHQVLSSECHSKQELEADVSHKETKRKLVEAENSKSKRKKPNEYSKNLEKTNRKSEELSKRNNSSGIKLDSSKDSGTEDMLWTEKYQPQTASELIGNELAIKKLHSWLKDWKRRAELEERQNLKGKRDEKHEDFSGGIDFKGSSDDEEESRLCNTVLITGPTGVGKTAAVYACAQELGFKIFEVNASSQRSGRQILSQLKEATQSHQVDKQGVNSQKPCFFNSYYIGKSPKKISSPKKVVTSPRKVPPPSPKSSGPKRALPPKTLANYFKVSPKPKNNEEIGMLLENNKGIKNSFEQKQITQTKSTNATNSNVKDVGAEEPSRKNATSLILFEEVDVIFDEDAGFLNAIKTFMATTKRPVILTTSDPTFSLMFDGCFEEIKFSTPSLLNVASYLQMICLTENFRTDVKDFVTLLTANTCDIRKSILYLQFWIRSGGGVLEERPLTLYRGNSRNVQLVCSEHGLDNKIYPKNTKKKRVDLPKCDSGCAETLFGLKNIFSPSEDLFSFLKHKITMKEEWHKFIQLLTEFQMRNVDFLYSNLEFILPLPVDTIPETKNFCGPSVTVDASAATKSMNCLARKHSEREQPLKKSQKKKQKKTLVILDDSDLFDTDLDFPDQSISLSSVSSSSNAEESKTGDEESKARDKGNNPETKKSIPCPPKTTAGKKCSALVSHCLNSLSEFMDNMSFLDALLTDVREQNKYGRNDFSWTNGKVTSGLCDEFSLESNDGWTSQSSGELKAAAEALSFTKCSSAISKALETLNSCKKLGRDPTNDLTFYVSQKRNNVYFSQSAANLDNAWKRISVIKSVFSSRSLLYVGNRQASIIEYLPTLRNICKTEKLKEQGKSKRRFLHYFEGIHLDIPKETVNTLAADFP
# ELG1 MMS Luc = confirmation of human ELG1 repair inhibitors, MMS stimulated. 53% of 670 active. Potency, µM (titrated, usually from 46.1 µM), inactives show top-dose activity change, negative = inhibition, most hits filed as inhibitors. AID 624249. HEK293T luciferase-tagged ELG1 level, MMS stimulated. shares compounds with ELG1 DNA repair; also: potency is read from the fitted curve at half-maximal effect; nearly all actives have a fitted effect of over 60% in size
# ELG1 5-FU = confirmation of ELG1 repair inhibitors: viability with 5FU. shares compounds with ELG1 DNA repair. Potency, µM (series often up to 46.1 µM), inactives show at the highest dose activity change, negative = viability loss, actives largely listed as cytotoxic. cell viability with 5-FU, ELG1-dependent repair. 670 tested, under 10 active;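 also: ELG1-luc HEK293T cells cotreated with 5-fluorouridine at 10 µM final; potency is read from the fitted curve at half-maximal effect; viability measured 16 h after compound addition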
# ELG1 MMS cell = confirmation of ELG1 repair inhibitors: viability with MMS. shares compounds with ELG1 DNA repair. Cell viability with MMS, ELG1-dependent DNA repair. Potency, µM (top dose mostly 46.1 µM), for inactives: at the highest dose activity change, negative = viability loss, actives largely listed as cytotoxic. 33% of 670 active. AID 624251;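 also: ELG1-luc HEK293T cells co-treated with 10 µM MMS; potency is read from the fitted curve at half-maximal effect; viability read 16 h after compound addition; nearly all actives have a fitted effect of over 60% in size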
# ELG1 unstim viab = unstimulated viability counter-screen for ELG1 repair hits. shares compounds with ELG1 DNA repair. cell viability counter-screen, unstimulated, luminescence. Potency, µM (series often up to 45.9 µM), for the others: at the highest dose activity change, negative = loss of viability, usual class: cytotoxic. 8% of 900 active;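 also: potency is read from the fitted curve at half-maximal effect; compound exposure lasted 16 hours before reading; nearly all actives have a fitted effect of over 55% in size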
# FLuc enzyme = firefly luciferase inhibition counter-screen; purified firefly luciferase, luminescence counter-screen; shares compounds with ELG1 DNA repair; AID 624253; Potency, µM (top dose mostly 57.5 µM), for inactives: at the highest dose activity, negative = inhibition, hits mostly inhibitors; 10% of 350 active; also: potency is read from the fitted curve at half-maximal effect
# An asterisk follows results filed as active; u = inconclusive; x = not tested or not shown. This is a sample that favours compounds with a hit; in the whole collection about 5.5% have one here. Unless noted, calls follow the shape of the dose curve; as a rule, active = well fitted curve in the direction sought with a large enough effect; inconclusive = small, poorly fitted or top-dose-only effect, or another doubt; inactive = no such curve, though single readings can be large; an effect the other way counts as inactive or inconclusive. Unless noted, % is scaled to controls: 0 for no effect and ±100 for the full control effect.
SMILES,Sfp inh,FBPA coupling cs,Giardia kill,ELG1 DNA repair,ELG1 FLuc counter,ELG1 Luc conf,ELG1 MMS Luc,ELG1 5-FU,ELG1 MMS cell,ELG1 unstim viab,FLuc enzyme
CCN1CCN(Cc2ccc(NC(=O)c3ccc(C)c(NC(=O)c4nccn4C)c3)cc2C(F)(F)F)CC1,6%,0,-20,-5%,x,x,x,x,x,x,x
O=C1CCCC(=NNC(=O)c2cc3ccccc3cc2O)C1,x,x,6,u,x,x,x,x,x,-14%,x
CCOCCCNC(=O)c1ccc2nc(-c3ccc(OC)c(OC)c3)c(-c3ccc(OC)c(OC)c3)nc2c1,19%,0,16,1.5µM*,x,0.44µM*,u,u,u,u,x
CCc1ccccc1NC(=O)CN1CCN(CC(=O)Nc2cc(C)ccc2OC)CC1,12%,-2,12,1.6µM*,x,u,2.2µM*,7%,2.5µM*,-7%,x
O=C(/C=C1\NC2(CCCC2)Cc2ccccc21)C(=O)N/N=C/c1ccccc1O,2%,-6,16,2.3µM*,x,u,8.9µM*,0%,u,-5%,x
COc1ccc(-n2c(C)c(C(C)=O)c3cc(OC(C)=O)ccc32)cc1,3%,4,-20,0.82µM*,-18%,0.63µM*,u,15%,9%,-8%,-2%
COc1ccc(Cn2c(=S)[nH]c3cc(C(=O)N4CCN(c5ccccc5)CC4)ccc3c2=O)cc1,4%,1,6,-13%,x,x,x,x,x,x,x
CC(C)CNc1nnnc2c1sc1nc(N3CCOCC3)c3c(c12)CC(C)(C)SC3,9%,-1,37,4.1µM*,1%,4.5µM*,1%,u,9%,-2%,4%
CC(C(=O)NC1C(=O)N2C(C(=O)O)=C(CSc3nnnn3C)CSC12)n1cc(Br)cn1 (configuration not stated),10%,4,-7,8%,x,x,x,x,x,x,x
COc1ccc2cc3c(N)nn(C(=O)c4ccc(Cl)c([N+](=O)[O-])c4)c3nc2c1,-18%,1,-16,1.6µM*,x,3.5µM*,7.9µM*,5%,7%,7%,x
COc1ccc(-c2cc(C(=O)N(C)Cc3nc4ccccc4c(=O)[nH]3)c3ccccc3n2)cc1OC,x,x,21,2.3µM*,x,2.5µM*,7.1µM*,u,8.9µM*,u,x
COc1ccc(NC(=O)C2CCN(S(=O)(=O)c3cccs3)CC2)cc1OC,x,x,-7,u,x,x,x,x,x,x,x
C(=C\c1ccc2ccccc2n1)/c1ccc2ccccc2n1,x,x,x,x,39%,x,x,x,x,3%,0.29µM*
CCOC(=O)CSc1nnc(NC(=O)CCc2ccccc2)s1,15%,1,34,19%,x,x,x,x,x,x,x
CC(=O)Nc1ccc(C(=O)CSc2nnnn2C)cc1,-3%,1,11,9%,x,x,x,x,x,x,x
COc1ccccc1C(=O)C1CCCN(C(=O)c2cnn(C(C)C)c2)C1 (configuration not stated),14%,x,u,13%,x,x,x,x,x,x,x
COC(=O)c1ccccc1NC(=O)C1CCN(c2ncnc3c2nc2n3CCCCC2)CC1,-5%,-8,20,u,-2%,11µM*,u,u,1%,-8%,-11%
Cc1ccc(NC(=O)N2CCCC2C(=O)NCc2ccc(Cl)cc2)cc1 (configuration not stated),14%,-1,7,-8%,x,x,x,x,x,x,x
Oc1cccc(Nc2nc(-c3ccccc3)nc3ccccc23)c1,-10%,0,-24,u,x,x,x,x,x,x,x
CC1(C)Cc2c(c(N3CCOCC3)nc3sc4c(NCc5ccco5)nnnc4c23)CS1,u,-1,1,4.1µM*,3%,4.5µM*,-2%,u,u,-2%,0%
COc1ccccc1CCNC(=O)C(=O)NCC1OCCN1S(=O)(=O)c1ccc(F)cc1 (configuration not stated),5%,0,-20,-2%,x,x,x,x,x,x,x
COCCN(C(=O)CNC(=O)c1ccco1)C(C(=O)NC1CCCC1)c1cccc(OC)c1 (configuration not stated),1%,0,-18,16%,x,x,x,x,x,x,x
Cc1nc2cc(-c3ccccc3)nn2c(N)c1-c1ccccc1,x,x,-15,u,58%,x,x,x,x,0%,0.37µM*
Cc1cccc(NC(=O)C2CCN(c3ncnc4c3nc3n4CCCCC3)CC2)n1,3%,1,-16,1.8µM*,5%,5µM*,u,u,-11%,u,-5%
Cc1cc(NC(=O)CSc2nc3cc(Cl)ccc3o2)no1,-36%,-1,-6,5%,x,x,x,x,x,x,x
SMILES,Sfp inh,FBPA coupling cs,Giardia kill,ELG1 DNA repair,ELG1 FLuc counter,ELG1 Luc conf,ELG1 MMS Luc,ELG1 5-FU,ELG1 MMS cell,ELG1 unstim viab,FLuc enzyme
Oc1cc2cc(-c3csc(-c4ccc(F)cc4)n3)cc3c2n1CCC3,x,x,x,x,x,x,x,x,x,1%,x
CN1CCN(c2ncc3ncc(=O)n(-c4ccccc4)c3n2)CC1,18%,2,x,x,x,x,x,x,x,x,x
Cc1ccccc1N1CCN(C2=NC(=O)/C(=C/c3cn[nH]c3-c3ccccc3)S2)CC1,3%,4,0,0.82µM*,33%,1.3µM*,0%,u,1%,0%,-3%
CC(=O)NC1C(OC2OC(CC(O)C3OC([N+]4=CCC(=O)NC4=O)C(O)C3O)C(O)C(O)C2NC(=O)/C=C/CCCCCCCCC(C)C)OC(CO)C(O)C1O (configuration not stated),-6%,x,x,x,x,x,x,x,x,x,x
C=CCC1C=CC(OC(=O)OCC)C(COC(=O)OCC)O1 (configuration not stated),6%,0,x,x,x,x,x,x,x,x,x
COc1ccc(NC(=O)C2CCN(c3nc(C)nc4c3CCC4)CC2)cc1,-9%,0,55,0.73µM*,-13%,u,5µM*,-6%,5µM*,u,25%
